# Results filed as inconclusive are left out. Where a call stands in place of a potency, no number is given. The source made the active and inactive calls. Calls come from the whole dose curve; as a rule, active = well fitted cell-killing curve with a large enough effect; inconclusive = small, poorly fitted or top-dose-only effect, or effect the other way; inactive = no such curve, though single readings can be large or run the other way.
# Tests used:
# [1] = Quantitative High-Throughput drug screen in 47 multiple myeloma cell lines against the NCATS MIPE library collection: FR4_PLB cell viability assay (AID 1918924; note: nearly all actives have a fitted effect of over 35% in size); settings: FR4_PLB myeloma cells viability, CellTiter-Glo ATP, 48 h; series mostly up to 45.8 µM
# Method in brief: (§1)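 Viability readout: CellTiter-Glo luminescence following 5 min room-temperature incubation with reagent. Prior exposure: 48 h, 37C, humidified 5% CO2, 500 cells per well.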
# [2] = Quantitative High-Throughput drug screen in 47 multiple myeloma cell lines against the NCATS MIPE library collection: EJM_DSMZ cell viability assay (AID 1918926; note: nearly all actives have a fitted effect of over 30% in size); settings: EJM myeloma cell viability, CellTiter-Glo ATP, 48 h; series mostly up to 45.8 µM
# Method in brief: (§2)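 Inhibition of cell viability is measured here. Each line was plated at 500 cells per well, treated with MIPE 4.0 drugs, kept 48 hours at 37C, then assayed for ATP content by CellTiter-Glo luminescence.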
# [3] = Quantitative High-Throughput drug screen in 47 multiple myeloma cell lines against the NCATS MIPE library collection: AMO1_DSMZ cell viability assay (AID 1918927; note: nearly all actives have a fitted effect of over 30% in size); settings: AMO1 myeloma cells viability, CellTiter-Glo ATP luminescence, 48 h; series mostly up to 45.8 µM
# Method in brief: as §2
# [4] = Quantitative High-Throughput drug screen in 47 multiple myeloma cell lines against the NCATS MIPE library collection: ARP1_JJKsccF8 cell viability assay (AID 1918928; note: nearly all actives have a fitted effect of over 40% in size); settings: ARP1 myeloma cells viability, CellTiter-Glo ATP, 48 h; series mostly up to 45.8 µM
# Method in brief: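 Myeloma cells at 500 per well in 1536-well format treated with MIPE 4.0 library by pin transfer for 48 h at 37C, 5% CO2. Viability from ATP luminescence (CellTiter-Glo), normalized to DMSO (100%) and media-only (0%) wells.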
# [5] = Quantitative High-Throughput drug screen in 47 multiple myeloma cell lines against the NCATS MIPE library collection: ARD_JJKsccE7 cell viability assay (AID 1918929); settings: ARD myeloma cell line viability, CellTiter-Glo, 48 h; series mostly up to 45.8 µM
# Method in brief: as §2
# [6] = Quantitative High-Throughput drug screen in 47 multiple myeloma cell lines against the NCATS MIPE library collection: Karpas620_DSMZ cell viability assay (AID 1918959); settings: Karpas620 myeloma viability, CellTiter-Glo ATP luminescence, 48 h; series mostly up to 45.8 µM; note: nearly all actives have a fitted effect of over 30% in size
# Method in brief: as §1
# [7] = Quantitative High-Throughput drug screen in 47 multiple myeloma cell lines against the NCATS MIPE library collection: Delta47_JCRB cell viability assay (AID 1918925; note: nearly all actives have a fitted effect of over 45% in size); settings: Delta47 myeloma viability, CellTiter-Glo ATP, 48 h; series mostly up to 45.8 µM
# Method in brief: as §2
# Potency is the fitted concentration of half-maximal effect.
SMILES,Potency [1],Potency [2],Potency [3],Potency [4],Potency [5],Potency [6],Potency [7]
OCCN1C[C@H](O)[C@@H](O)[C@H](O)[C@@H]1CO,inactive,inactive,inactive,inactive,inactive,inactive,–
NC(=O)c1ncn([C@@H]2O[C@H](CO)[C@@H](O)[C@@H]2O)c1N,inactive,inactive,inactive,inactive,inactive,inactive,–
COC(=O)[C@@H]1CC2=CC(=O)CC[C@]2(C)[C@@]23O[C@@H]2C[C@@]2(C)[C@H](CC[C@@]24CCC(=O)O4)[C@@H]13,inactive,inactive,inactive,–,inactive,inactive,–
Cc1ccc([N+](=O)[O-])cc1S(=O)(=O)N(C)N=Cc1cnc2ccc(Br)cn12,0.0166 µM (active),23.5 nM (active),0.0148 µM (active),0.0264 µM (active),0.0118 µM (active),0.0264 µM (active),–
O=C(NNC(=O)c1ccc(CNS(=O)(=O)c2ccc(F)c(Cl)c2)cc1)c1ccccc1,inactive,inactive,–,inactive,inactive,inactive,–
CCOC(=O)N1CCN([N+]([O-])=NOc2ccc([N+](=O)[O-])cc2C#N)CC1,0.743 µM (active),–,1.05 µM (active),1.05 µM (active),–,–,1.05 µM (active)
OCC(O)C(O)C(O)CO (stereo unspecified),inactive,inactive,–,–,inactive,inactive,inactive
CO[C@@H]1[C@@H](O)[C@H](O)[C@@H](n2c3c(Cl)cccc3c3c4c(c5c6cccc(Cl)c6[nH]c5c32)C(=O)NC4=O)O[C@@H]1CO,3.32 µM (active),2640 nM (active),0.166 µM (active),–,–,1.48 µM (active),–
COc1ccnc2[nH]cc(C(=O)C(=O)N3CCN(C(=O)c4ccccc4)C[C@@H]3C)c12,inactive,inactive,inactive,16.6 µM (active),–,–,–
COc1cc(OC)c(C=CS(=O)(=O)Cc2ccc(OC)c(NCC(=O)O)c2)c(OC)c1,0.118 µM (active),–,0.0332 µM (active),0.372 µM (active),0.0743 µM (active),–,0.148 µM (active)
COc1cccc2c1C(=O)c1c(O)c3c(c(O)c1C2=O)C[C@@](O)(C(C)=O)C[C@H]3O[C@H]1C[C@H](N)[C@H](O)[C@H](C)O1,0.132 µM (active),105 nM (active),–,0.059 µM (active),0.235 µM (active),0.0662 µM (active),–
COc1cccc2c1C(=O)c1c(O)c3c(c(O)c1C2=O)C[C@@](O)(C(=O)CO)C[C@H]3O[C@H]1C[C@H](N)[C@H](O)[C@H](C)O1,0.264 µM (active),209 nM (active),1.05 µM (active),0.332 µM (active),2.96 µM (active),1.05 µM (active),–
CC(=CC(=O)Nc1ccccc1C(=O)O)c1ccc2ccccc2c1,inactive,–,–,–,14.8 µM (active),–,14.8 µM (active)
N#Cc1ccc(COC[C@H]2O[C@@H](n3c(NCc4ccc(Cl)c(Cl)c4)nc4c(N)ncnc43)[C@@H](O)[C@@H]2O)cc1,13.2 µM (active),–,–,6.62 µM (active),–,–,16.6 µM (active)
C[C@H]1O[C@H](O[C@H]2[C@H](O)[C@@H](O)[C@@H](O[C@H]3[C@H](O)[C@@H](O)C(O)O[C@H]3CO)O[C@H]2CO)[C@H](O)[C@@H](O)[C@H]1N[C@H]1C=C(CO)[C@@H](O)[C@H](O)[C@@H]1O (stereo partly specified),inactive,inactive,–,inactive,–,–,–
Cc1ccc(O)c(C(CCN(C(C)C)C(C)C)c2ccccc2)c1 (stereo unspecified),inactive,1.7 nM (active),inactive,inactive,inactive,inactive,–
OC[C@@H](O)[C@@H](O)[C@H](O)[C@@H](O)CO,inactive,inactive,5.9 µM (active),inactive,–,inactive,–
O=C(C=CC=Cc1ccc2c(c1)OCO2)N1CCCCC1,inactive,inactive,inactive,–,–,–,–
CN1CCCN(C(=O)c2cccc(-c3ccc(C=C4C(=O)Nc5ccc(Cl)cc54)o3)c2)CC1,26.4 µM (active),–,7.43 µM (active),16.6 µM (active),8.33 µM (active),9.35 µM (active),20.9 µM (active)
COc1ccc2cc([S+]([O-])Cc3ncc(C)c(OC)c3C)nc2c1,inactive,inactive,–,inactive,–,–,–
CN[C@H](CC(C)C)C(=O)N[C@H]1C(=O)N[C@@H](CC(N)=O)C(=O)N[C@@H]2C(=O)N[C@H]3C(=O)N[C@H](C(=O)N[C@H](C(=O)O)c4cc(O)cc(O)c4-c4cc3ccc4O)[C@H](O)c3ccc(c(Cl)c3)Oc3cc2cc(c3O[C@@H]2O[C@H](CO)[C@@H](O)[C@H](O)[C@@H]2O[C@H]2C[C@](C)(N)[C@H](O)[C@H](C)O2)Oc2ccc(cc2Cl)[C@H]1O,inactive,inactive,inactive,inactive,0.0023 µM (active),inactive,–

SMILES,Potency [1],Potency [2],Potency [3],Potency [4],Potency [5],Potency [6],Potency [7]
O=c1[nH]c(=O)n([C@H]2C[C@@H](O)[C@@H](CO)O2)cc1F,13.2 µM (active),–,1.66 µM (active),5.26 µM (active),23.5 µM (active),–,18.7 µM (active)
OCc1ccccc1O[C@@H]1O[C@H](CO)[C@H](O)[C@H](O)[C@H]1O,inactive,10500 nM (active),–,–,inactive,inactive,13.2 µM (active)
CN1[C@H]2CC(OC(=O)[C@@H](CO)c3ccccc3)C[C@H]1[C@H]1O[C@H]12 (stereo partly specified),inactive,inactive,inactive,inactive,–,inactive,–
CC(=O)N[C@@H]1[C@H](O[C@@H]2c3ccc(c(Cl)c3)Oc3cc4cc(c3O[C@H]3O[C@H](CO)[C@@H](O)[C@H](O)[C@H]3NC(=O)CCCCCCCC(C)C)Oc3ccc(cc3Cl)C[C@H]3NC(=O)[C@H](N)c5ccc(O)c(c5)Oc5cc(O)cc(c5)[C@H](NC3=O)C(=O)N[C@H]4C(=O)N[C@H]3C(=O)N[C@@H]2C(=O)N[C@@H](C(=O)O)c2cc(O)cc(O[C@H]4O[C@H](CO)[C@@H](O)[C@H](O)[C@H]4O)c2-c2cc3ccc2O)O[C@H](CO)[C@@H](O)[C@@H]1O,inactive,inactive,inactive,inactive,inactive,inactive,–
O=C(O)[C@H](CC(=O)N1C[C@@H]2CCCC[C@H]2C1)Cc1ccccc1,inactive,inactive,–,inactive,–,–,–
O=C(NCc1ccccc1)[C@H](Cc1ccccc1)NC(=O)[C@@H]1O[C@@H]1C(=O)NCCc1ccc(O)cc1,inactive,83.3 nM (active),20.9 µM (active),–,–,26.4 µM (active),–
CC1(C)CC(O)CC(C)(C)N1[O],inactive,inactive,inactive,inactive,–,inactive,–
CN[C@H]1[C@@H](O)[C@@H]2O[C@@H]3O[C@H](C)CC(=O)[C@]3(O)O[C@@H]2[C@@H](NC)[C@H]1O,1.66 µM (active),166 nM (active),0.418 µM (active),1.32 µM (active),0.469 µM (active),–,–
NS(=O)(=O)OC[C@@H]1C[C@@H](n2ccc3c(N[C@H]4CCc5ccccc54)ncnc32)C[C@H]1O,9.35 µM (active),–,0.296 µM (active),–,–,–,0.526 µM (active)
Cc1cnn(C)c1C(=O)Nc1cc(Nc2ccc3c(C=Cc4ccccn4)n[nH]c3c2)ccc1F,20.9 µM (active),–,9.35 µM (active),–,4.18 µM (active),–,8.33 µM (active)
CC(=O)N1CCN(c2ccc(OCc3nn(C)c(C)c3-c3cccc4c(CCCOc5cccc6ccccc56)c(C(=O)O)n(Cc5cccnc5)c34)cc2)CC1,10.5 µM (active),105 nM (active),0.0526 µM (active),10.5 µM (active),0.118 µM (active),1.87 µM (active),–
O=C1NC(=O)C(=Cc2ccc3nccc(-c4ccncc4)c3c2)S1,0.332 µM (active),662 nM (active),–,0.0833 µM (active),–,0.296 µM (active),–
CN(N=O)C(=O)N[C@H]1C(O)OC(CO)[C@@H](O)[C@H]1O (stereo partly specified),inactive,–,–,inactive,inactive,inactive,inactive
CN(C)CC[C@H](c1ccc(Cl)cc1)c1ccccn1,inactive,–,–,inactive,–,inactive,inactive
CON=C(C(=O)N[C@@H]1C(=O)N2C(C(=O)O)=C(Cn3ccc(=N)n3CCO)CS[C@H]12)c1csc(N)n1,inactive,inactive,inactive,–,–,inactive,–
O=c1[nH]c(=O)n([C@H]2C[C@@H](O)[C@@H](CO)O2)cc1C=CBr,–,inactive,–,inactive,–,inactive,inactive
Cn1cc(C=CC(=O)c2cccc(F)c2)cc1C=CC(=O)NO,–,–,18.7 µM (active),16.6 µM (active),–,–,–
COc1cc(C(=O)NC2CCN(C)CC2)ccc1Nc1ncc2c(n1)N(C1CCCC1)CCC(=O)N2C(C)C,–,16600 nM (active),9.35 µM (active),29.6 µM (active),18.7 µM (active),23.5 µM (active),14.8 µM (active)
C#C[C@]1(O)CC[C@@H]2[C@@H]3CCc4cc(O)ccc4[C@H]3CC[C@@]21C,–,6620 nM (active),16.6 µM (active),23.5 µM (active),18.7 µM (active),–,7.43 µM (active)
COC(=O)[C@@H]1[C@H]2C[C@@H]3c4[nH]c5ccccc5c4CCN3C[C@@H]2CC[C@@H]1O,–,inactive,inactive,inactive,inactive,–,inactive
Cc1nc(NC(=O)N2CCC[C@@H]2C(N)=O)sc1-c1ccnc(C(C)(C)C(F)(F)F)c1,–,–,–,0.418 µM (active),–,–,1.66 µM (active)
